In all, about 310,000 compounds went through this assay and about 14,000 (4.5%) showed an effect of 50% or more. The effect is printed as a negative number. Only a selection was taken, and strong results are over-represented in it overall.
The molecules below were run against human ether-à-go-go-related gene (hERG) potassium channel (human, UniProt Q12809) (assay: primary screen, population patch clamp on CHO cells stably expressing hERG; higher = less effect of the substance).
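Note: peak tail current of the secondary pulse compared with the same well before compound.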

Sequence of human ether-à-go-go-related gene (hERG) potassium channel (Q12809 whole entry, looked up): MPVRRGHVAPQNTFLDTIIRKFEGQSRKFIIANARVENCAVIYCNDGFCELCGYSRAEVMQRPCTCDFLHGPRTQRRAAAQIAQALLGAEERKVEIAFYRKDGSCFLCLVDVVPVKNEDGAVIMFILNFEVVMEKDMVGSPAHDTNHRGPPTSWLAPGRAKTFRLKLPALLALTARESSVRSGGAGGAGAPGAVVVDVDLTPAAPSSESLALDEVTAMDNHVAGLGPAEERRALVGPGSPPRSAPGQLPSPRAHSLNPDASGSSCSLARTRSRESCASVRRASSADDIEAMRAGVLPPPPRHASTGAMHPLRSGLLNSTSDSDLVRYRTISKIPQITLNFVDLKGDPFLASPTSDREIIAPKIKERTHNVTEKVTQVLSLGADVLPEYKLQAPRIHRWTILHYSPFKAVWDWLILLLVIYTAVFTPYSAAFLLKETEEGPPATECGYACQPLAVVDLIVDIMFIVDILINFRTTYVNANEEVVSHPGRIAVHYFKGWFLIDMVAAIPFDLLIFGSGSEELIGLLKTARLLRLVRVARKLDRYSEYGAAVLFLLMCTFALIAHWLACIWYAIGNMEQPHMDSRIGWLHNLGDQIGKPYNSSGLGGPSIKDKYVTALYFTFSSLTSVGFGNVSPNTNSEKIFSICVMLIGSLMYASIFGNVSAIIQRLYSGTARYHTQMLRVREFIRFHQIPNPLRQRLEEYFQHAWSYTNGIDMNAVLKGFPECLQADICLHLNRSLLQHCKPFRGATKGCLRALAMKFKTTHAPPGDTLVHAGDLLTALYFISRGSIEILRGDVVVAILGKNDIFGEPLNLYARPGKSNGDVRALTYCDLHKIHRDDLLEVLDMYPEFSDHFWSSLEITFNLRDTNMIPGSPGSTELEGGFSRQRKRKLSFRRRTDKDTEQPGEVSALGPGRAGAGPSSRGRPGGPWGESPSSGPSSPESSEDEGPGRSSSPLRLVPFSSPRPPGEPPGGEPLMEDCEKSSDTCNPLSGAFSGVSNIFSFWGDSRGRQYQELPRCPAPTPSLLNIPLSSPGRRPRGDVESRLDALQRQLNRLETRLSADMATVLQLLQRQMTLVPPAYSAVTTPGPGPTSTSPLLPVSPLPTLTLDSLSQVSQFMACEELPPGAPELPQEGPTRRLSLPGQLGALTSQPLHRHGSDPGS

| Compound | hERG current change (%, negative = inhibition) at 10uM [%] |
| --- | --- |
| O=C(CCc1ccccc1)N1CCN(c2ccc(F)cc2)CC1 | -23 |
| Cc1c(CN(C)C)c2c(n1C)C(=O)c1ccc(Br)cc1-2.Cl | -37.3 |
| CCC(=O)Nc1ccc2c(c1)nc(CCN1CCN(c3ccccn3)CC1)n2C | -18.3 |
| O=C(O)c1cn(-c2ccccc2)nc1-c1ccc(F)cc1 | 23.6 |
| COc1cccc(-c2ccc(NC(=O)C3CCCN(CCCn4cccn4)C3)cc2)c1 (stereo not drawn) | -64.1 |
| CCn1ccnc1CN1CCCC(C(=O)c2cc(C)c(OC)c(C)c2)C1 (stereo not drawn) | -23.2 |
| O=C(c1ccncc1)N1CCN(CCc2ccccc2)CC1 | -50.8 |
| CN(C)c1ccc(/C=N/n2c(C3CCCCC3)n[nH]c2=S)cc1 | 20 |
| CCc1cc(=O)oc2c(C)c(OCC(=O)N3CC[C@@]4(O)CCCC[C@H]4C3)ccc12 | -14.6 |
| CCCS(=O)(=O)N1CCC(C(=O)NCCCOC)CC1 | -0.339 |
| Cc1ccc(N2CC(C(=O)OCc3ccccc3)CC2=O)cc1 (stereo not drawn) | -15.6 |
| COc1cccc(C2C(C(=O)c3sc(C)nc3C)=C(O)C(=O)N2CCN2CCOCC2)c1 (stereo not drawn) | 10.8 |
| CCOC(=O)/C(=N\Nc1ncnc2ccccc12)c1ccc(OC)cc1 | 15 |
| Cc1nc2nc(COc3ccccc3)[nH]n2c(=O)c1Cc1ccccc1 | 0.308 |
| Cc1cc(C)nc(SCc2ccc(C(=O)N/N=C/c3ccc(C(=O)O)cc3)cc2)n1 | 28.6 |
| O=C(Cn1cnc2c(nnn2Cc2ccccc2F)c1=O)N1CCN(c2ccccc2)CC1 | -31.2 |
| COc1ccc(S(=O)(=O)c2cnc3ccc(OC)cc3c2N2CCC3(CC2)OCCO3)cc1 | -28.5 |
| O=C(CCC(=O)Nc1ccccc1)N/N=C/c1ccc2c(c1)OCO2 | 28.7 |
| Cc1cc(Nc2ccccc2C(=O)O)n(-c2ccc([N+](=O)[O-])cc2)n1 | 4.19 |
| Cc1nnc2c(NC3CCCCC3)nc3ccccc3n12 | 1.89 |
| COc1c(C=O)cc2c3c1CCCN3CCC2 | 23.3 |

| Compound | hERG current change (%, negative = inhibition) at 10uM [%] |
| --- | --- |
| CCn1c(N2CCN(C(=S)NCCc3ccccc3)CC2)nc2ccccc21 | -50 |
| CCN(CC)CCCNC(=O)c1cn(-c2cccc(OC)c2)c(=O)c2ccccc12 | -68.5 |
| O=C(NCCCN1CCOCC1)c1cc2c([nH]c3ccccc32)c(-c2cccc(Br)c2)n1 | -40.8 |
| COc1ccc(Cl)cc1C(=O)N1CCC2(CC1)CC(=O)c1ccccc1O2 | -80.5 |
| O=C1CC2(CCCCC2)Oc2ccccc21 | 14.4 |
| CCOC(=O)c1cnc2c(C(=O)OC)cccc2c1NCCN1CCOCC1 | -70 |
| O=C(CSc1nnc(-c2ccncc2)o1)N1CCCC1 | -19.1 |
| CCCC(=O)NC(=S)N1CCN(c2ccc([N+](=O)[O-])cc2)CC1 | -20.7 |
| CCCCN(CC)CCCNC(=O)c1cn(CC)c2ccc(S(=O)(=O)N3CCc4ccccc4C3)cc2c1=O | -74.9 |
| Cc1oc(-c2ccccc2Cl)nc1CN1CCCN(C(=O)c2ccco2)CC1 | -65.4 |
| COC(=O)c1ccnc(/C=N/O)c1 | 10.7 |
| COc1cc([N+](=O)[O-])ccc1NC(=O)CN1CCOCC1 | 9.44 |
| CCn1cc([C@@H]2C[C@H]3CN(Cc4cccc(Cl)c4)C(=O)[C@]34CCCN24)c(C)n1 | -41.7 |
| Cc1nn(-c2ccccc2)c(N)c1Sc1ccccc1[N+](=O)[O-] | -26.7 |
| CC(c1ccccc1)N1C(=O)c2ccc(C(=O)NCc3cccnc3)cc2C1=O (stereo not drawn) | -18.4 |
| COc1cccc(NC(=O)Cn2c(=O)n(C)c(=O)c3sc4c(c32)COC(C)(C)C4)c1 | 6.82 |
| O=C(Nc1cc(C(=O)N2CCN(c3ccccc3O)CC2)ccc1Cl)c1cccs1 | -60.1 |
| COC(=O)C1CCN(C(=O)/C=C/c2ccccc2)CC1 | 4.21 |
| O=C(COc1ncnc2ccc(Br)cc12)NC1CCCC1 | 2.91 |
| CCOC(=O)CNC(=O)c1cn(CC(C)C)c(=O)c2cc(OC)c(OC)cc12 | -24 |
| CCCNC(=O)c1cc(-c2ccccc2)c(N2CCCCC2)s1 | 14.2 |

| Compound | hERG current change (%, negative = inhibition) at 10uM [%] |
| --- | --- |
| O=S(=O)(NCc1cccs1)c1ccc(Br)s1 | 2.07 |
| CCOC(=O)C1CCN(CC(O)COc2ccc(C(C)=O)cc2)CC1.Cl (stereo not drawn) | -47.7 |
| COc1cccc(O)c1CN1CCC(C(=O)Nc2ccc(Oc3cccnc3)cc2)CC1 | -47.4 |
| CCOc1ccc(C(C)=O)cc1CN1C(=O)NC2(CCCCCC2)C1=O | 3.83 |
| COc1cccc(C(=O)NC2CC3CCCC(C2)N3CC(=O)Nc2ccccc2)c1.Cl (stereo not drawn) | -54.4 |
| C=Cn1cc[n+](CC(=O)c2ccc(-c3ccccc3)cc2)c1.[Br-] | 7.91 |
| COc1ccc2nc(C)cc(C(=O)O)c2c1 | 0.7 |
| CCOC(=O)c1[nH]c(C)c(/C(O)=C2\C(=O)C(=O)N(CCCN(C)C)C2c2cccnc2)c1C (stereo not drawn) | 4.27 |
| COc1ccc(N2CCN(CC(=O)Nc3c(C)cc(C)cc3C)CC2)cc1 | 0.738 |
| CC(C)CSc1oc(-c2ccco2)nc1S(=O)(=O)c1ccccc1 | -19.7 |
| Clc1ccccc1-c1nnc2n1-c1ccccc1SC2 | -3.67 |
| O=C(CN1CCNC(=O)C1)NCCc1ccc(Cl)cc1Cl | 1.45 |
| O=C(NCC1CC1)c1cc(-c2ccccc2)nn1CC1CC(c2cccnc2)=NO1 (stereo not drawn) | -25 |
| Cc1c(CN2CCC(n3nccc3NC(=O)c3cccc(F)c3)CC2)cnn1C | 9 |
| Cn1ncc(Cl)c(Oc2ccc(Cl)cc2)c1=O | -17 |
| CCOC(=O)CSc1ncnc2c(C(=O)OCC)c3n(c12)CCC3 | -62.6 |
| CCCCCn1c(SCCOCC)nc2c1c(=O)[nH]c(=O)n2C | -46.8 |
| Cc1cc([N+](=O)[O-])ccc1NCc1ccc2c(c1)OCCO2 | 5.37 |
| COC(=O)/C=C1/SC(=NC(=O)c2ccccc2)NC1=O | -13.9 |
| O=C(NCc1ccccc1)C1CCN(S(=O)(=O)N2CCCCCC2)CC1 | -11 |
| O=C(NC1CCN(Cc2ccccc2)CC1)c1ccccc1Cl | 1.15 |

| Compound | hERG current change (%, negative = inhibition) at 10uM [%] |
| --- | --- |
| COc1ccc(-c2nc3cnccn3c2Nc2ccc3c(c2)OCO3)cc1 | -52.7 |
| COc1ccc(N2C(=O)CN=C2Nc2nc(C)cc(C)n2)cc1OC | -4.68 |
| Cc1c(Cl)c([N+](=O)[O-])nn1CC(=O)N1CCc2ccccc2C1 | 1.08 |
| CC(=O)c1sc2nc(=O)c(C)nn2c1C | -0.703 |
| Nc1ccc(Oc2ccc([N+](=O)[O-])cc2[N+](=O)[O-])cc1 | -37.7 |
| CC(C)n1cc(CN2CCC(n3nccc3NC(=O)CCCc3ccccc3)CC2)cn1 | -26 |
| Cc1ccc(-n2c(=O)[nH]c3c(C(N)=O)nc(C(C)C)nc32)cc1 | 15.1 |
| COc1cc2nc(Nc3cccc(F)c3)nc(N)c2cc1OC.Cl | -17.7 |
| CN(N=Nc1ccc([N+](=O)[O-])cc1)c1ccccc1 | 15 |
| C=CCN1C(=O)c2ccc(C(=O)N3CCN(S(=O)(=O)c4cccc([N+](=O)[O-])c4)CC3)cc2C1=O | -30.4 |
| Cc1ccc(C(=O)NC(=S)Nc2ccc(-c3cc4ccccc4oc3=O)cc2)c(C)c1 | 27.1 |
| Cc1ccc(C(=O)CCC(=O)N2CCN(C(=O)c3ccco3)CC2)cc1 | -56.2 |
| CCN(CC)CCCOc1ccc(C)cc1Br | -69 |
| COc1ccc(OC)c(NC(=O)N2CCCC(C(=O)c3ccccc3OC)C2)c1 (stereo not drawn) | 5.87 |
| COc1ccc(Nc2cc(C)c3ccccc3n2)cc1 | 4.57 |
| O=C(CSc1ccccc1F)OCC(=O)N1CCN(C(=O)c2ccco2)CC1 | -27.2 |
| Cc1ccccc1OCC(=O)Nc1ccc2c(c1)OCO2 | -7.9 |
| Cc1ccccc1CN1C[C@@H]2C[C@@H](c3cn[nH]c3-c3ccc(F)cc3)N3CCC[C@@]23C1=O | -52.2 |
| Cc1nnc(N2CCCC(C(=O)NCc3ccccc3F)C2)c2nn(-c3ccccc3)c(C)c12 (stereo not drawn) | -51.2 |
| OC(COc1ccc(F)cc1Cl)CN1CCc2ccccc2C1 (stereo not drawn) | -41.7 |
| CCn1c(Cc2ccccc2)nnc1SCC(=O)Nc1ccccc1F | -5.46 |
